# Compound activity from PubChem BioAssay.
# The full list was thinned out, with hits kept by preference.
# mHTT CaM bind – mutant huntingtin-calmodulin interaction inhibitors – biochemical, AlphaScreen, primary screen; AlphaScreen His-mHTT/GST-CaM binding, luminescence; 190,000 compounds, 3.6% hits; P42858; AID 1671202, 2021; inhibition, % at 15 µM;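 also: 0% = both proteins with DMSO and 100% = one protein alone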
# Target sequence (P42858 whole entry, looked up, stated change not applied): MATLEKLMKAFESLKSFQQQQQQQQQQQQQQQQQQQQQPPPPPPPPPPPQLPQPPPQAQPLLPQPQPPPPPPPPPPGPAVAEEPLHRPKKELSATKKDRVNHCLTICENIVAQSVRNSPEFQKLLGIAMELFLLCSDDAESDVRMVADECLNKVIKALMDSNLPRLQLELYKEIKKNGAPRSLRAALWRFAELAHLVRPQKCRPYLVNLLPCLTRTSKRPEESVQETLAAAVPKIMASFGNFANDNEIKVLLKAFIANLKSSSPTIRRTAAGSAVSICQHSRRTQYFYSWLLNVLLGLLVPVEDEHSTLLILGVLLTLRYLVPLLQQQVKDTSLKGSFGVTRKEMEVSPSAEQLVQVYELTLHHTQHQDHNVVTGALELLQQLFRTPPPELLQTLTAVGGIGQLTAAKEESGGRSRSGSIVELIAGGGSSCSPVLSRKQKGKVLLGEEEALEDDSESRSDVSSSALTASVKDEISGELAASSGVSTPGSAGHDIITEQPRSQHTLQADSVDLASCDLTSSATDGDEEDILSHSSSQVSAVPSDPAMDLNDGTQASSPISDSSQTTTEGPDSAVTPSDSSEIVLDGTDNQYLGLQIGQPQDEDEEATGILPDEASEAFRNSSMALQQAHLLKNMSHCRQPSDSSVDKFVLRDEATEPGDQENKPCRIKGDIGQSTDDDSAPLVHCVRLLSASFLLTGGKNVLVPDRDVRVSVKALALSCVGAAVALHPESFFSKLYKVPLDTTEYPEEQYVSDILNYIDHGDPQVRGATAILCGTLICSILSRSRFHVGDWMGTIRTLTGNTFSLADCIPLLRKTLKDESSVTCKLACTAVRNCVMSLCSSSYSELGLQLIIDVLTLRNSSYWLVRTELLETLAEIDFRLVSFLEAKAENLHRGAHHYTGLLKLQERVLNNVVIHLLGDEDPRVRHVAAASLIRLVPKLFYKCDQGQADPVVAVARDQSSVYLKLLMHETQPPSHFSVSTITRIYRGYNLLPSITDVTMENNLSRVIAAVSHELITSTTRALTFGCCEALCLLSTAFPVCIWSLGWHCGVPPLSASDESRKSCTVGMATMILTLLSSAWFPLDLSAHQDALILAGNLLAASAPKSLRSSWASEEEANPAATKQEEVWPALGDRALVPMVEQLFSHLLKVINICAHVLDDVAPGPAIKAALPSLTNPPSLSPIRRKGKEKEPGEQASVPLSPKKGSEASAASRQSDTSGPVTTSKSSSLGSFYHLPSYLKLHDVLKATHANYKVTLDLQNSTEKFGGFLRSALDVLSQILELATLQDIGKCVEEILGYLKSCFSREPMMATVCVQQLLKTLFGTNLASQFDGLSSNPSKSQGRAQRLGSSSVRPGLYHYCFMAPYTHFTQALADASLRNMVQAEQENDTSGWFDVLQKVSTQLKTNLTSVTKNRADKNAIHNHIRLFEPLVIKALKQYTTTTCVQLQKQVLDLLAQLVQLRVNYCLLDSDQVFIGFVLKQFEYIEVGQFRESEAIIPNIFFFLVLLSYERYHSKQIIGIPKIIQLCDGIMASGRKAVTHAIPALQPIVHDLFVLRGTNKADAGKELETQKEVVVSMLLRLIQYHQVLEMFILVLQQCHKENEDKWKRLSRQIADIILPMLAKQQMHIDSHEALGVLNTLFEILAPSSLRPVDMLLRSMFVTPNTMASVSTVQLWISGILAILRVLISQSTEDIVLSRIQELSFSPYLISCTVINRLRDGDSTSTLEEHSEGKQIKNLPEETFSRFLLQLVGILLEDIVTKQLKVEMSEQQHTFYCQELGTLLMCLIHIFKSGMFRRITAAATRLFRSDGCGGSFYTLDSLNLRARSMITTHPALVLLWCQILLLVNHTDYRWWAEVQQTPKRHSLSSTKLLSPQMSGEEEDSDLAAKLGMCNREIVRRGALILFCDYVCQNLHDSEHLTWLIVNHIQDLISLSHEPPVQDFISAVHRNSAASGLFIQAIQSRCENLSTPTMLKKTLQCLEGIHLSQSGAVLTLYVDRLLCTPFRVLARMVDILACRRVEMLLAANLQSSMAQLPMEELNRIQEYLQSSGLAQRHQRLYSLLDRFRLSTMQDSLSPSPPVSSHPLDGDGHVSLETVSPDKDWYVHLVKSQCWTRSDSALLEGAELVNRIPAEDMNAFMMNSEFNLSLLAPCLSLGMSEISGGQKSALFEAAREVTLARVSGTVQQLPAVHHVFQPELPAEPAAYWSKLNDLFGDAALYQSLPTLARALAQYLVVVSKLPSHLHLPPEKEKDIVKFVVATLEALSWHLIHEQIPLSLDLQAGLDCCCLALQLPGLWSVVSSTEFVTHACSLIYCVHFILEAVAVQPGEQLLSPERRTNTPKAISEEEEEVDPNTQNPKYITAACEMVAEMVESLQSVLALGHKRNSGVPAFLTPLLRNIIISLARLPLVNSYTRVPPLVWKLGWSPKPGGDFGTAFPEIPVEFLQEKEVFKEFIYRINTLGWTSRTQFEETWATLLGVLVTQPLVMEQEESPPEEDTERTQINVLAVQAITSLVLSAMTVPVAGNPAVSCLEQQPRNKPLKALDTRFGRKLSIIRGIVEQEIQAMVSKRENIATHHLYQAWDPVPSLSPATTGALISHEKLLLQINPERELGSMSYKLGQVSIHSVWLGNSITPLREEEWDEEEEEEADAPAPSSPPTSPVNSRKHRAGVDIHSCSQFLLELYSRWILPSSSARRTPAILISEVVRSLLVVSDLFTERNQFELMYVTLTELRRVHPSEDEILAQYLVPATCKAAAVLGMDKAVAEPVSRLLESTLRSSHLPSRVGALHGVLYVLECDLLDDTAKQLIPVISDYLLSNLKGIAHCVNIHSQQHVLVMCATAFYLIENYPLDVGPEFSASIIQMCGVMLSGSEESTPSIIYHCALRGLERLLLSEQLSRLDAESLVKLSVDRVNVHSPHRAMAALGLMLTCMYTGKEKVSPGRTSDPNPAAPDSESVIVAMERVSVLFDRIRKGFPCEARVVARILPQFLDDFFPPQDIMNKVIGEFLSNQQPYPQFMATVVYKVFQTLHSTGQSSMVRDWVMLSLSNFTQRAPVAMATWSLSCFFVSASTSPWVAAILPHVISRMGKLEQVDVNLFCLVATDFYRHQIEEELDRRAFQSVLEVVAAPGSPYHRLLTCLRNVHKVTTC
# Pf apPOL block – Pf-apPOL inhibitors, biochemical, fluorescence. Plasmodium falciparum apicoplast DNA polymerase (apPOL). Recombinant Pf-apPOL, molecular beacon fluorescence, 1.5 h. inhibition, % at 10 µM. 210,000 compounds, 0.25% hits. AID 1794808, 2022
# An asterisk follows results filed as active; x = no result given. Rule as the data show it: active = inhibition above about 50%; inactive = the rest.
SMILES,mHTT CaM bind,Pf apPOL block
CCOc1cc(/C=C2\C(=O)Nc3ccc(Br)cc32)c(Br)cc1OC,40.0,4.2
Cc1ccccc1/C=C1\C(=O)Nc2ccc(Br)cc21,97.0*,-4.5
COC(=O)c1ccccc1NC(=O)N1CCC(c2cc(-c3cccc(OC)c3)n[nH]2)CC1,34.5,14.6
COC(=O)c1cc(Nc2ccc3c(c2)OCO3)c2cccc(F)c2n1,51.0*,-3.3
CSc1ccc(C2Nc3ccc4ncccc4c3C3=C2C(=O)CCC3)cc1 (centres undefined),23.0,0.4
O=C(Nc1cc(Cl)cc(Cl)c1)c1cc(S(=O)(=O)NCCc2ccccc2)ccc1F,49.0,-7.9
CC(=O)C1=C(C)NC(SCC(=O)c2ccc([N+](=O)[O-])cc2)=C(C#N)C1c1ccccc1Cl (centres undefined),60.9*,-18.1
COc1ccc(-c2nc3n(n2)C(c2ccccc2)C2=C(CC(C)(C)CC2=O)N3)cc1 (centres undefined),51.6*,-4.1
O=C1NN(c2ccc(Cl)c(Cl)c2)C(=O)/C1=C/c1ccccc1,96.0*,-2.7
Cc1nc(C)c(Cc2ccc(Cl)cc2)c(N2CCN(C(=O)C3CC3)CC2)n1,13.1,-4.1
O=C1OC(Cc2ccccc2Cl)c2cc[nH]c(=O)c21 (centres undefined),10.0,2.4
O=C(CC1(O)C(=O)N(Cc2ccc(Cl)cc2)c2ccccc21)c1cccnc1 (centres undefined),25.1,-2.2
COc1ccc(CNc2ccc(F)c(Cl)c2)cc1C,-17.4,-3.7
COc1ccc(/C=C(\C#N)c2nc3ccc(C)cc3[nH]2)cc1,3.5,-13.6
CNc1ccc(OC)c2c1C(=O)c1ccccc1C2=O,82.0*,-81.9
Cc1cc(-c2cc(Cl)ccc2O)n[nH]1,5.5,-4.0
CSc1ccc(CNC(=O)CC2CCN(C(=O)c3[nH]c(C)cc3C)CC2)cc1,26.2,-4.9
O=c1[nH]c(/C=C/c2cc(Br)ccc2O)nc2ccccc12,-0.7,1.6
O=C(Cn1c2ccccc2c(=O)c2ccccc21)Nc1ccccc1C(F)(F)F,1.0,3.0
CCCCNc1nc(SCC(=O)c2ccc(O)c(O)c2)nc2ccccc12,64.0*,-5.4
O=C1CCN(CCc2ccccc2)CCN1[C@H](COc1ccccc1)c1ccccc1,100.0*,1.1
CCN1CCn2cc(C(=O)N3CCN(c4cccc(Cl)c4)CC3)nc2C1,52.7*,-5.0
Cc1ccc(C)c(NC(=O)C2CCN(c3cc(C(=O)N4CCCC4)ccn3)CC2)c1,2.3,8.4
Cc1ccc(NC(=O)CSc2nc3c([nH]c4ccccc43)c(=O)n2C)cc1Cl,18.0,0.1
CCn1nc(-c2nc(-c3ccc(Cl)cc3)no2)ccc1=O,-6.1,-5.1
SMILES,mHTT CaM bind,Pf apPOL block
N#CC1=C(N)C(C#N)(C#N)C(c2cccnc2)C2CCCC=C12 (centres undefined),5.0,7.2
Cc1cc(C(=O)Nc2ccc3c(c2)CN(C(=O)C(C)C)CC3)c(C)o1,-5.5,-5.7
COc1ccc(OC)c(NC(=O)c2c(NCc3ccc(OC)c(OC)c3)sc3c2CCC3)c1,52.0*,-16.8
O=S(=O)(c1ccc2[nH]c3c(c2c1)CCCCC3)N1CCCCC1,75.7*,-1.5
CCN(CC)c1nc(C)nc2sc(C(=O)N(C)C3CCCCC3)c(C)c12,1.0,-2.9
CCOC(=O)/C=C1\CN(Cc2ccc(OC)cc2)S(=O)(=O)c2ccc(C(F)(F)F)cc21,53.0*,77.7*
COc1ccccc1/C=C/C=c1\sc2nc(=O)c(Cc3ccccc3)nn2c1=O,51.0*,-5.1
Cc1ccccc1CNC(=O)C1(C)CCCN(C(=O)c2ccccc2Br)C1 (centres undefined),0.2,4.4
CC[C@H]1C(c2cccc(Cl)c2)=NN(c2ccccc2)[C@@H]1CO,75.4*,-0.5
Cc1nnc(N2C(=O)C(O)=C(C(=O)c3cccs3)C2c2ccc(Cl)c(Cl)c2)s1 (centres undefined),92.0*,-4.1
CC1=C(C#N)C(=O)N(CCO)C(=O)/C1=C\c1ccc(-c2cc(Cl)ccc2Cl)o1,37.0,-3.0
CC(C)(C)c1ccc(C(=O)NC(NCc2ccco2)C(Cl)(Cl)Cl)cc1 (centres undefined),-14.0,-1.6
COc1ccc(Cl)cc1N1C(=O)c2c(C)nc3ccccc3c2C1=O,23.0,-4.5
Cc1nc(Nc2ccc(F)cn2)sc1C(=O)N1CCN(c2ccc(F)cc2)CC1,84.5*,-4.6
CCN(CC)C(=O)Oc1c(I)cc(Cl)c2cccnc12,-1.1,-9.0
Cc1cccc2c(C3CCN(C(=O)c4ccccc4OC(F)(F)F)CC3)c[nH]c12,100.0*,-6.9
Cc1ccc2c(c1)-c1c(ssc1=Nc1cc(Cl)ccc1Cl)C(C)(C)N2,97.8*,x
Cc1ccc(Nc2nc(-c3ccccc3)cs2)cc1Cl,54.5*,-6.8
O=C(Nc1nnc(Cc2ccc(Cl)cc2Cl)s1)Nc1ccccc1F,-3.9,1.9
CCN1CCN(Cc2ccc(N(CC)CC)cc2)CC1,68.8*,38.3
Cc1ccc(N2C(=O)C3C4C=CC(C4=C4CCCC4)C3C2=O)c(C)c1 (centres undefined),-4.0,-7.5
Cn1nc(C(=O)NCc2ccc3c(c2)OCO3)c2c1CCN(C(=O)Cc1cccs1)C2,54.0*,-5.1
COc1ccc(S(=O)(=O)N2CCCC(C)(C(=O)NCc3ccccc3C)C2)cc1 (centres undefined),-0.3,-0.9
Nc1ccc(Nc2ccc([N+](=O)[O-])cc2)cc1,51.5*,-5.1
COc1ccc(C(=O)Nc2ccc(Cl)cn2)c(OC)c1OC,-3.0,-1.7
SMILES,mHTT CaM bind,Pf apPOL block
COc1ccc(C(C)NC(=O)c2c(C)noc2-c2ccccc2C)cc1 (centres undefined),-2.0,-0.2
CNC(=O)C(C1CCCC1)N1CCN(C(=O)Nc2cccc(F)c2)CC1 (centres undefined),-7.5,1.4
COc1cc(=O)n(-c2ccccc2C)nc1C(=O)Nc1nc2ccc(C)cc2s1,9.8,20.5
CC(NC(=O)C1CCN(Cc2ccc(F)cc2)CC1)c1ccccc1 (centres undefined),0.4,-0.5
Cn1nnnc1SCC(=O)NCCn1nc(-c2ccc(F)cc2)ccc1=O,-13.4,-4.1
C1=CC2CC1CC21COC(c2ccc3oc4ccccc4c3c2)OC1 (centres undefined),-17.1,x
COCCC1CCN(C(=O)Cc2ccc(OC)cc2)CC1,-3.1,-5.3
Cc1ccccc1NC(=O)c1ccc(C(=O)Nc2ccccc2C)cc1,-4.8,61.4*
O=[N+]([O-])c1ccccc1CN1CCOCC1,2.1,2.6
Cc1ccc(NC(=O)CCCn2nc(C)c([N+](=O)[O-])c2C)cc1C,2.0,-12.3
CNC(=O)N1CCCC(c2cccc(C(=O)N3CCN(c4ccccc4C)CC3)c2)C1 (centres undefined),38.6,-7.0
Cc1ccc(-n2nc3c(c2NC(=O)Cc2ccccc2)CS(=O)(=O)C3)cc1,-5.0,-4.9
